# Test results from paper PMC4336329 (PLoS ONE, 2015).
# The whole screen tested about 310,000 compounds, of which about 14,000 (4.5%) showed an effect of 50% or more. The effect is printed as a negative number. The full list was thinned out, with strong results kept by preference.
# Biological target: human ether-à-go-go-related gene (hERG) potassium channel (human, UniProt Q12809)
# Assay: primary screen, population patch clamp on CHO cells stably expressing hERG; higher = less effect of the substance
# 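Further: peak tail current of the secondary pulse compared with the same well before compound.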
# Sequence of human ether-à-go-go-related gene (hERG) potassium channel (Q12809 whole entry, looked up): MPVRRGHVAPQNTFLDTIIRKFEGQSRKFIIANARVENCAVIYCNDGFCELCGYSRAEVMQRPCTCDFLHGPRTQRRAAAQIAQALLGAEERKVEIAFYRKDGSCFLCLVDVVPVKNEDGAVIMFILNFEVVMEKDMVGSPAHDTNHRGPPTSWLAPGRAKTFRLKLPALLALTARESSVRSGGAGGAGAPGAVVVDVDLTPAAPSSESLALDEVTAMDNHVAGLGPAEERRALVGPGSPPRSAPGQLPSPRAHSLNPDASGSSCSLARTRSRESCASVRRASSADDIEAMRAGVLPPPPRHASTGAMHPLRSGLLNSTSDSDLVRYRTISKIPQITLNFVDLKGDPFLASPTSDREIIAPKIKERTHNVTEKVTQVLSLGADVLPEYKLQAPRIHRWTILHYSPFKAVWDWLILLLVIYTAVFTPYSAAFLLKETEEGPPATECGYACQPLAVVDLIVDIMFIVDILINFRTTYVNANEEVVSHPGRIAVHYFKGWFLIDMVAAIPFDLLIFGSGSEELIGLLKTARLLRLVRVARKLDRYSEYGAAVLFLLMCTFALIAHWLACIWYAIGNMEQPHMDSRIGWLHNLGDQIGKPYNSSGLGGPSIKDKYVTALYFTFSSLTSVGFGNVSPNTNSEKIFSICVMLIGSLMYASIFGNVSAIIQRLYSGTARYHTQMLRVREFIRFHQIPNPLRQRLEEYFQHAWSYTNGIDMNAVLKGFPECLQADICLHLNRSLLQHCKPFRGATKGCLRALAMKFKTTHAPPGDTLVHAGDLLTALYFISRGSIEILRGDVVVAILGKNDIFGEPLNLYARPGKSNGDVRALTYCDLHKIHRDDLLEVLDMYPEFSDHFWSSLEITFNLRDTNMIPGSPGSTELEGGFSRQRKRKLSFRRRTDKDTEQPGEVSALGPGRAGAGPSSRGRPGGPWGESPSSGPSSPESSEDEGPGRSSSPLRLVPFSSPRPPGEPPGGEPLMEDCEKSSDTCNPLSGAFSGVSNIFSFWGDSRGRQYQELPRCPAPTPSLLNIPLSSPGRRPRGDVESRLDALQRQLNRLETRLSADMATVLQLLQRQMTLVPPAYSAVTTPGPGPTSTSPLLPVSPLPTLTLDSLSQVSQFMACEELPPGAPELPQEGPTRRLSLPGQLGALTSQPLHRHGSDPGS
row,Compound,"hERG current change (%, negative = inhibition) at 10uM"
1,CC(=O)Nc1ccc(S(=O)(=O)N2CCC3(CC2)CC(=O)c2ccccc2O3)cc1,-36.6%
2,N/C(Cc1ccc(Cl)cc1Cl)=N\OC(=O)Cc1ccccc1,7.08%
3,O=C(c1ccc2c(=O)n3c(nc2c1)CCCCC3)N1CCN(c2ccc([N+](=O)[O-])cc2)CC1,-73%
4,COc1cccc(C(=O)NCCNC(=O)c2cnccn2)c1,19.5%
5,CCOC(=O)C1CCN(C(=O)COC(=O)CSc2ccc([N+](=O)[O-])cc2)CC1,-39.5%
6,O=C(/C=C/c1ccccc1)Nc1nnc(SCC(=O)c2ccc3ccccc3c2)s1,4.75%
7,C=CCc1ccccc1OCC(O)CN1CCOCC1 (stereo not shown),13.1%
8,CCOC(=O)CNc1c(-c2ccccc2)nc2ccc(Cl)cn12,-64.4%
9,CCCc1cnc(N2CCN(C(=O)c3ccccc3)CC2)nc1,-57.1%
10,Cc1ccc(S(=O)(=O)NNC(=S)Nc2ccccc2)cc1,3.05%
11,Cc1cc(C(=O)Nc2nccs2)c2cc(F)ccc2n1,7.7%
12,CCOC(=O)N1CCc2c(sc3[nH]c(=S)[nH]c(=S)c23)C1,13.4%
13,COc1cc(CNCCO)cc(Br)c1OCc1ccccc1.Cl,-25.4%
14,CS(=O)(=O)N1CCC(C(=O)N2CCC(Cc3ccccc3)CC2)CC1,-15.1%
15,COc1ccc(CNC(=O)c2cccc3c2C(=O)N(CC2CCCO2)C3)cc1 (stereo not shown),-34.5%
16,COc1ccc(C(=O)NCCc2c[nH]c3ccccc23)cc1S(=O)(=O)N1CCOCC1,-9.63%
17,Cc1c(C(=O)NCc2ccco2)oc2ccccc12,-6.97%
18,COc1ccc(CN2CCOCC2)cc1,10.7%
19,CCCCN(CC)C(=S)Nc1ccc2nc(N3CCN(C)CC3)cc(C)c2c1,-56.3%
20,O=C(NCCCn1ccnc1)/C(=C/c1cccnc1)NC(=O)c1ccco1,4.25%
21,CC1CC(C)CN(C(=O)C2CCCN(c3ncnc4c3nc3n4CCCCC3)C2)C1 (stereo not shown),-35.8%
22,O=c1c2ccccc2[nH]c(=S)n1CCCN1CCN(c2ccccc2)CC1,-19.7%

row,Compound,"hERG current change (%, negative = inhibition) at 10uM"
1,O=C(CCCCCNC(=S)Nc1ccc(Cl)cc1)C[N+](=O)[O-],12.9%
2,CCn1c(SCc2ccc(F)cc2)nnc1C1CCN(S(=O)(=O)c2ccc(OC)cc2)CC1,-64.3%
3,N#CCCN1CCN(C(=S)c2ccc(-c3cccc(Cl)c3)o2)CC1,-59.9%
4,Fc1ccc(-c2n[nH]c(=S)n2Cc2ccccc2)cc1,7.48%
5,CCOC(=O)N1CCC(N2Cc3cccc(C(=O)NCc4ccccc4OC)c3C2=O)CC1,-71.2%
6,Cc1cccc(C2=NOC(=O)/C2=C\c2ccccc2F)c1,9.48%
7,COc1ccccc1OCc1ccc(C(=O)N(C)c2ccccc2)o1,7.76%
8,CC(NC(=O)C1CCN(C(=O)[C@@H]2Cc3ccccc3CN2)CC1)c1ccccc1 (stereo partly shown),-25.7%
9,Cc1cc(C(=O)Nc2c(F)cc(F)cc2Br)n(-c2ccccc2)n1,16%
10,Clc1ccccc1OCCCCN1CCCCC1,-8.1%
11,CCOc1ccc(CN(C)C(=O)Cc2c[nH]c3ccccc23)cc1,12%
12,COc1ccccc1N1CCN(C(=O)c2ccc(S(=O)(=O)N3CCCCCC3)cc2)CC1,-39.8%
13,CCOC(=O)CC12CN3CN(C1)CC(CC(=O)OCC)(C3)C2=O,8.62%
14,CC(C)=CCN1CCN(Cc2cc(F)ccc2-n2nc(C)cc2C)CC1CCO (stereo not shown),-25%
15,Cc1ccc(S(=O)(=O)N2CCCC(C(=O)NC3CCCC3)C2)cc1Cl (stereo not shown),17.8%
16,Cn1c(=O)c2c(ncn2CC(=O)OCC(=O)Nc2ccccc2Cl)n(C)c1=O,4.46%
17,COc1cc(C(=O)NCCC(c2ccccc2)c2ccccc2)cc(OC)c1OC,0.15%
18,CCCCCCNCC(=O)N1CCC(Cc2ccccc2)CC1,-71.7%
19,CN(C(=O)CSc1nc(-c2ccccc2)cs1)C1CCS(=O)(=O)C1 (stereo not shown),-19.6%
20,CCCOc1ccc(/C=N/Nc2cc(N3CCOCC3)ncn2)c(O)c1,13.4%
21,NC(=O)NC(=O)CSc1nnc(-c2ccco2)n1Cc1ccccc1,5.78%
22,Cc1noc(/C=C/Nc2ccc(F)cc2F)c1[N+](=O)[O-],12.1%

row,Compound,"hERG current change (%, negative = inhibition) at 10uM"
1,Cc1ccc(S(=O)(=O)NCC(=O)N2CCN(c3ccc(F)cc3)CC2)cc1,-10.2%
2,O=C1C2CCCN2C(c2ccc(Cl)c(Cl)c2)N1c1ccccn1 (stereo not shown),-10%
3,COc1cc(CN2CCCC(CO)(Cc3ccccc3C)C2)cc2c1OCO2 (stereo not shown),-27.9%
4,CCN1CCN(c2ccc([N+](=O)[O-])c(Sc3nc4ccccc4[nH]3)c2)CC1,-60.4%
5,CCO.NCCc1c[nH]c2ccc(C(N)=O)cc12.O=C([O-])/C=C\C(=O)[O-],11.6%
6,O=C(CN1C(=O)c2ccccc2S1(=O)=O)NCCSCc1c(F)cccc1Cl,-29.7%
7,CC(C)(C)C(=O)Nc1ccc(F)cc1[N+](=O)[O-],5.56%
8,O=C(CCc1nnc2n(Cc3ccccc3)c(=O)c3ccccc3n12)NCCN1CCOCC1,-1.06%
9,CC(=O)Nc1ccc(S(=O)(=O)N(C)c2ccccc2)cc1,0.318%
10,COc1ccc(S(=O)(=O)N2CCC(c3nc4ccccc4[nH]3)CC2)cc1,10.3%
11,O=C(CSc1nnc(-c2ccco2)n1Cc1ccco1)NCc1cccs1,-33.1%
12,Cc1ccc(-n2cc(CN(C)Cc3ncc[nH]3)c(-c3cccc(C)c3)n2)cc1,-34.8%
13,Cc1c(NC(=O)COC(=O)/C=C/c2cccc(Cl)c2)c(=O)n(-c2ccccc2)n1C,-58.7%
14,Cc1ccc(/C=C2\SC(N3CCCC3)=NC2=O)cc1,-22.4%
15,OCCC1CN(Cc2cccn2-c2ncccn2)CCN1Cc1ccc(F)cc1 (stereo not shown),-73.7%
16,CCC1(C)Cc2nc3[nH]c(=S)n(-c4ccccc4C)c(=O)c3cc2CO1 (stereo not shown),4.44%
17,Cc1nn(S(=O)(=O)c2cccc([N+](=O)[O-])c2)c(C)c1Br,10.7%
18,Cl.O=C(c1cccc(S(=O)(=O)N2CCCCC2)c1)N1CCN(Cc2ccccc2)CC1,-56.6%
19,O=C(O)CC1c2ccccc2CCN1S(=O)(=O)c1ccccc1 (stereo not shown),-1.51%
20,CCOc1ccccc1NC(=O)C(NCCc1ccc(OC)cc1)c1ccccc1 (stereo not shown),-4.48%
21,COc1ccc(CN2CCC(CO)(Cc3cccc(C(F)(F)F)c3)CC2)cc1Cn1cccn1,-75.7%
22,CCOC(=O)c1nn(-c2ccc(C)cc2)cc1C(=O)c1ccccc1,-9.04%

row,Compound,"hERG current change (%, negative = inhibition) at 10uM"
1,CCCc1cc(=O)oc2cc(C)cc(OCC(=O)NCCCN3CCOCC3)c12,-7.61%
2,c1ccc(Cn2c(-c3ccco3)nc3nc4ccccc4nc32)cc1,6.13%
3,Cc1nn(C)c(Cl)c1CN1CCCC(CO)(Cc2cccc(Cl)c2)C1 (stereo not shown),-59.8%
4,O=C(CCCCn1c(=O)c2ccccc2n(Cc2ccc(F)cc2Cl)c1=O)NCc1ccco1,-5.07%
5,COc1ccc2cc(C3(C)NC(=O)NC3=O)ccc2c1 (stereo not shown),-0.239%
6,COc1ccc(Cl)cc1NC(=O)CSc1nnc(CN2CCOCC2)n1-c1ccc(Cl)cc1,-46.6%
7,O=C1CS/C(=N/N=C/c2ccccc2)N1c1ccc(O)cc1,17.6%
8,CN(Cc1cccs1)C(=O)c1cc(S(=O)(=O)N2CCOCC2)ccc1N1CCCC1,-27.1%
9,CCN(CC)CCNC(=O)Cn1c(C)cc2ccccc2c1=O,1.83%
10,CC(C)c1cccc(C(C)C)c1OC(=O)[C@H]1OC(C(C)(C)C)=C[C@@H]1c1ccccc1,-6.97%
11,CCOc1ccc(C(=O)Nn2cnnc2)cc1,2.29%
12,CCOc1ccc(C2=Nn3c(nnc3-c3ccc(OC)cc3)SC2)cc1,-16%
13,C=CCNC(=S)N1CCOCC1,-1.69%
14,CN(C)S(=O)(=O)c1ccc(Cl)c(NC(=O)COC(=O)CN2C(=O)C3CCCCC3C2=O)c1 (stereo not shown),6.74%
15,Cc1c(Cl)c([N+](=O)[O-])nn1CCCC(=O)O,9.17%
16,Cc1ccc2c(c1)N(CC(=O)NCc1cccs1)C(=O)CO2,5.4%
17,CN1CCN(CCCNC(=O)CCN2C(=O)COc3ccccc32)CC1,0.334%
18,O=C(NCCCn1ccnc1)c1cc([N+](=O)[O-])cc([N+](=O)[O-])c1,-4.05%
19,O=C(Nc1ccc2c(c1)OCO2)c1ccc(CO)cc1,4.24%
20,CN(Cc1ccccc1)C(=O)c1nc2ccccn2c1CNCCOc1cccnc1,-31%
21,O=C(CCS(=O)(=O)c1ccc(Cl)cc1)N1CCN(c2ccc(F)cc2)CC1,-76.1%
22,Cc1ccc(C(=O)NCCc2nnc3ccc(SCC(=O)N4CCCCC4)nn23)cc1,4.02%
